# What was measured:
# Assay in all cases: DAPPL (digital affinity profiling via proximity ligation, sequencing); 10 mM Tris-HCl pH 7.5, 50 mM NaCl, 1 mM DTT, 4% glycerol, room temperature, 30 min; GST-TFs on glutathione beads, 16-mer random dsDNA library, 0.1% formaldehyde crosslink after washing; high values mean tight binding
# Details in all cases: protein: recombinant; tags: N-terminal GST; dsDNA, one strand shown
# ELK1 = molecular target: T1, ELK1 (Homo sapiens, UniProt P19419 1-428)
# T1 sequence: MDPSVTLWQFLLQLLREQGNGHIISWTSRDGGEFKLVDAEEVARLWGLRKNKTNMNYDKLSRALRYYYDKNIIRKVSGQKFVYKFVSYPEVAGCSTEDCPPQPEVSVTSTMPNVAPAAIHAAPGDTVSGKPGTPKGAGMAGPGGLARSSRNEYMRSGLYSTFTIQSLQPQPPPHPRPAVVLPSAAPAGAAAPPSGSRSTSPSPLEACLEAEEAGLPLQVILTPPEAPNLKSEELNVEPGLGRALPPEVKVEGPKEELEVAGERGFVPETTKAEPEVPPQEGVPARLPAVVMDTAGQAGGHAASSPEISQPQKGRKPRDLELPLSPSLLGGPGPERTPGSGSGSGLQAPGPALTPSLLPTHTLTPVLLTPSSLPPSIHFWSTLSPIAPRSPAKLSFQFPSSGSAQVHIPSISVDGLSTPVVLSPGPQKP
# Procedure, shortened: (§1)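 A tag-only sample was pooled with DNA-barcoded human transcription factors that had been expressed in yeast as GST fusions and captured on glutathione beads. The pools were incubated for 30 min at room temperature with 200 nmole of a random double-stranded 16-mer DNA library in Tris/NaCl/DTT/glycerol buffer, then washed, crosslinked with 0.1% formaldehyde, proximity-ligated (BsaI/T4 ligase, 1 h, 37 °C), PCR-amplified and sequenced on an Illumina NextSeq500. Binding signal is each hexamer's read frequency for a factor divided by its frequency for the tag-only sample.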
# GABPA = molecular target: T2, GABPA (Homo sapiens, UniProt Q06546 1-454)
# T2 sequence: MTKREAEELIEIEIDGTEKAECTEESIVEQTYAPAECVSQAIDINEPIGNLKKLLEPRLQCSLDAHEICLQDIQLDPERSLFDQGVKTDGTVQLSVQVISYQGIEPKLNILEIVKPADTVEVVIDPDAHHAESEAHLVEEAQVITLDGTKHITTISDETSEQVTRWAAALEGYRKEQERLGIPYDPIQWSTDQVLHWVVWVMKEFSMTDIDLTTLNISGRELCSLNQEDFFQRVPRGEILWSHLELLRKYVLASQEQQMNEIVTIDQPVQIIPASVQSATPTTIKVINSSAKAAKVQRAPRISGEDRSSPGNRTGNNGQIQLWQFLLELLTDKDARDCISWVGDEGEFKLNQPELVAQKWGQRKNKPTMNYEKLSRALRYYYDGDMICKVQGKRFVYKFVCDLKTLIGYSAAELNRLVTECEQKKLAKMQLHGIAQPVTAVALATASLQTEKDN
# Procedure, shortened: as §1
# ERG = molecular target: T3, ERG (Homo sapiens, UniProt P11308 1-479)
# T3 sequence: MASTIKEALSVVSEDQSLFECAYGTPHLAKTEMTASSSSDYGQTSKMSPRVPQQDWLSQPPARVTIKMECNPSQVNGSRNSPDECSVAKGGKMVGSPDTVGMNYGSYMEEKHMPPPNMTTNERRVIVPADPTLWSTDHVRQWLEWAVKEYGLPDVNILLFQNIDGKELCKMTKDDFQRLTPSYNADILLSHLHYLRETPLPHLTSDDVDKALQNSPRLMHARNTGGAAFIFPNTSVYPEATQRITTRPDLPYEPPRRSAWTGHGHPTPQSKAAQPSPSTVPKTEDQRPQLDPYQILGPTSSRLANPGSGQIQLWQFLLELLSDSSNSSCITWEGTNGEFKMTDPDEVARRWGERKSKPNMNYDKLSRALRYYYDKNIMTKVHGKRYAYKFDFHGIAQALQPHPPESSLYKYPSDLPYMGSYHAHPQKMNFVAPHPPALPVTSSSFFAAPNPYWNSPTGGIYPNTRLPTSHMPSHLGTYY
# Procedure, shortened: as §1
# ELF1 = ELF1 (Homo sapiens, UniProt P32519 1-619)
# Chain of ELF1 (P32519 whole entry): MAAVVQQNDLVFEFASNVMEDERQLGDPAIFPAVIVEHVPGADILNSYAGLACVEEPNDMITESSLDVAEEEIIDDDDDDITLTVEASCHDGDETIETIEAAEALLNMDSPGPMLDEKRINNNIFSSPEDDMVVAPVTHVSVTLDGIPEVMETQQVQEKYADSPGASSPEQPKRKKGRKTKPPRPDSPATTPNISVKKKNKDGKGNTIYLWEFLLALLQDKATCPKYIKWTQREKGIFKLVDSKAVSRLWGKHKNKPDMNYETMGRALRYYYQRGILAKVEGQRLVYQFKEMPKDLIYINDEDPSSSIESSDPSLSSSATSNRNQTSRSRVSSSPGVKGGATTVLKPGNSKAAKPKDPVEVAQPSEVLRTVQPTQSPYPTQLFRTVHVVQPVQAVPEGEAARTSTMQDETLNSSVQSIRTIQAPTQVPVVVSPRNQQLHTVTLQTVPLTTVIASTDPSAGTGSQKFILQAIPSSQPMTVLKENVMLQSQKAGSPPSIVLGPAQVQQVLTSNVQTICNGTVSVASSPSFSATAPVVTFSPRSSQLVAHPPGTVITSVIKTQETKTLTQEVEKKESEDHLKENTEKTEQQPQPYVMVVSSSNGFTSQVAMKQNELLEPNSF
# Procedure, shortened: as §1
# EHF = molecular target: T4, EHF (Homo sapiens, UniProt Q9NZC4 1-300)
# T4 sequence: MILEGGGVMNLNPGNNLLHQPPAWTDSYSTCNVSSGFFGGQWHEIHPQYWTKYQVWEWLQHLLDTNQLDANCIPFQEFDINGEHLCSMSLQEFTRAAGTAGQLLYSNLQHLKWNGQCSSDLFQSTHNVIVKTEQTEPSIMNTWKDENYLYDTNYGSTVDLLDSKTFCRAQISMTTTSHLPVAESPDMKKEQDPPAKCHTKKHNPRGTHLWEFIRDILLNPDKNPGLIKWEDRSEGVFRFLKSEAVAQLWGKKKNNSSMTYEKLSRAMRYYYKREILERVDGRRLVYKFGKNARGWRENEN
# Procedure, shortened: as §1
# SPIB = SPIB (Homo sapiens, UniProt Q01892 1-262)
# Chain of SPIB (Q01892 whole entry): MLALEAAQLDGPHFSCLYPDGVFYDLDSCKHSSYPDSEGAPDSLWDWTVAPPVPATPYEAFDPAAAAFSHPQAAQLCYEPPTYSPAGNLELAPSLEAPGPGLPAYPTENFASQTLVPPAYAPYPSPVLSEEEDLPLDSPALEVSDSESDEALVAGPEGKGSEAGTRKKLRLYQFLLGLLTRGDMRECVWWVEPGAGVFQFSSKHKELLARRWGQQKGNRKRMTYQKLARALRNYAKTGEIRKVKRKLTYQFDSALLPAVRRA
# Procedure, shortened: as §1
# FEV = molecular target: T5, FEV (Homo sapiens, UniProt Q99581 1-238)
# T5 sequence: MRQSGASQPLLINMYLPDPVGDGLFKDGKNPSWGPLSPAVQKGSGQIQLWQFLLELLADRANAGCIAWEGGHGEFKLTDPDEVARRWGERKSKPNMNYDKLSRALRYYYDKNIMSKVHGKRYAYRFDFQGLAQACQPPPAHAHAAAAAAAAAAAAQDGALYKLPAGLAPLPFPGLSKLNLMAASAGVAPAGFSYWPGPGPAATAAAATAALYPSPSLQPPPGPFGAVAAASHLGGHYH
# Procedure, shortened: as §1
# ETV5 = ETV5 (Homo sapiens, UniProt P41161 1-510)
# Chain of ETV5 (P41161 whole entry): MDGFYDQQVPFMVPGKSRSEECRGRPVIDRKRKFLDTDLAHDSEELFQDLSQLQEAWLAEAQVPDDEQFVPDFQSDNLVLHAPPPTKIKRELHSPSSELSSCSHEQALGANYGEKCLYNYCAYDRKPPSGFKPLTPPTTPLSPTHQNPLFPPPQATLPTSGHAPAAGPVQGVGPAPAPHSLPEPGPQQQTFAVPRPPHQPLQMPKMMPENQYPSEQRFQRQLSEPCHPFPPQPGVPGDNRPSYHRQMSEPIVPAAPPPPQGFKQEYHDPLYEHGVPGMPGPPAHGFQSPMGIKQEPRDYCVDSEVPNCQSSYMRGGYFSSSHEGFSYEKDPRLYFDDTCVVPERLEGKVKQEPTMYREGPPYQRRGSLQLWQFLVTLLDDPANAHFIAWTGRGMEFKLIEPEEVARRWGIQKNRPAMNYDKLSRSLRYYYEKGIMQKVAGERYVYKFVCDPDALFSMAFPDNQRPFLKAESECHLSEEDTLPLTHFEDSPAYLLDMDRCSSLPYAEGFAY
# Procedure, shortened: as §1
# ELF4 = ELF4 (Homo sapiens, UniProt Q99607 1-663)
# Chain of ELF4 (Q99607 whole entry): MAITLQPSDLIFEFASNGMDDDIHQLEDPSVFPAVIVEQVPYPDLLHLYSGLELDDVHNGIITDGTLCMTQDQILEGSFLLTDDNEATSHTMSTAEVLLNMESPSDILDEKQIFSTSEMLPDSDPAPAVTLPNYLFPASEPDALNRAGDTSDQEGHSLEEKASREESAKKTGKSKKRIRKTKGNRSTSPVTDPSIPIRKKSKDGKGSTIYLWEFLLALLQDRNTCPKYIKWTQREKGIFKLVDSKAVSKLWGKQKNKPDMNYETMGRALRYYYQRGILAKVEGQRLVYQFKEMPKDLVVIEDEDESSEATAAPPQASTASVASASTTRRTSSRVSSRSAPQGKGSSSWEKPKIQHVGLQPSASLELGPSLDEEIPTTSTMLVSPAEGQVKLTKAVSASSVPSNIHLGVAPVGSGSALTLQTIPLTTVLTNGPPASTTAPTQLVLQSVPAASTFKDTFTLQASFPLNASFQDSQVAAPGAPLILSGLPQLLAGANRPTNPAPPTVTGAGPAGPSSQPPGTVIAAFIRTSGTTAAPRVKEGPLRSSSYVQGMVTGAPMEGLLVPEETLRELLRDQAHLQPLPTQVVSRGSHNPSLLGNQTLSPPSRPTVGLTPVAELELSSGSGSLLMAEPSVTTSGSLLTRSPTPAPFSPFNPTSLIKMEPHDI
# Procedure, shortened: as §1
sequence,measurement,setting,value
ATAATG,binding signal,ELK1,"1.1 fold enrichment (6-mer frequency, TF over GST control)"
same,binding signal,GABPA,"1.06 fold enrichment (6-mer frequency, TF over GST control)"
same,binding signal,ERG,"1.03 fold enrichment (6-mer frequency, TF over GST control)"
same,binding signal,ELF1,"1.11 fold enrichment (6-mer frequency, TF over GST control)"
same,binding signal,EHF,"1.14 fold enrichment (6-mer frequency, TF over GST control)"
same,binding signal,SPIB,"1.19 fold enrichment (6-mer frequency, TF over GST control)"
same,binding signal,FEV,"1.08 fold enrichment (6-mer frequency, TF over GST control)"
same,binding signal,ETV5,"1.09 fold enrichment (6-mer frequency, TF over GST control)"
same,binding signal,ELF4,"1.06 fold enrichment (6-mer frequency, TF over GST control)"

# Source: PMC7862700, “An all-to-all approach to the identification of sequence-specific readers for epigenetic DNA modifications on cytosine”
